Measured values as given in PubChem BioAssay (Tox21).
Several values for one entry are separate records, joined by “and”; a condition that tells them apart may be missing. Equal entries are not always repeated. Activity calls are given as the source filed them. A call without a number means that no potency is given here. Unless noted, calls come from the whole dose curve; as a rule, active = well fitted curve in the direction sought with a large enough effect in the repeat runs; inconclusive = weak or mixed curves; inactive = no such curve, though single readings can be large; an effect the other way counts as inactive or inconclusive.

What was measured:
[1] = qHTS assay to identify small molecule antagonists of the glucocorticoid receptor (GR) signaling pathway - cell viability counter screen (AID 720693); note: nearly all actives have a fitted effect of over 55% in size
[2] = qHTS assay for identifying genotoxic compounds that show differential cytotoxicity against isogenic chicken DT40 cell lines with known DNA damage response pathways - wild type cell line (AID 743012); note: nearly all actives have a fitted effect of over 60% in size; note: potency is the fitted concentration of half-maximal effect
Method in brief: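 Cytotoxicity in repair-proficient parental chicken DT40 cells serves as the comparator for Rad54/Ku70- and Rev3-deficient lines. Cells were exposed to compounds for 40 h at 37 C/5% CO2, and ATP-based luminescence (CellTiter-Glo) measured viability.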

[3] = qHTS assay for identifying genotoxic compounds that show differential cytotoxicity against isogenic chicken DT40 cell lines with known DNA damage response pathways - Rev3 mutant cell line (AID 743014); note: nearly all actives have a fitted effect of over 55% in size; note: potency is the fitted concentration of half-maximal effect
[4] = qHTS assay for identifying genotoxic compounds that show differential cytotoxicity against isogenic chicken DT40 cell lines with known DNA damage response pathways - Rad54/Ku70 mutant cell line (AID 743015); note: nearly all actives have a fitted effect of over 60% in size; note: potency is the fitted concentration of half-maximal effect
[5] = qHTS assay to identify small molecule antagonists of the androgen receptor (AR) signaling pathway - cell viability counter screen (AID 743033; note: nearly all actives have a fitted effect of over 45% in size)
[6] = biological target: Androgen receptor (Homo sapiens) (UniProt P10275); experiment: qHTS assay to identify small molecule antagonists of the androgen receptor (AR) signaling pathway (AID 743035; active = well fitted inhibition curve with a large enough effect in the signal ratio in the repeat runs, not every such curve was filed as active; inconclusive = weak or mixed curves, or effect the other way; inactive = no such curve, though single readings can be large or run the other way; the % refers to the signal ratio)
Method in brief: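 Steps: seed AR-UAS-bla GripTite HEK293 cells, incubate 4 h at 37C; pin in test compound, then add agonist R1881; incubate 16 h at 37C; add LiveBLAzer B/G FRET substrate, 2 h at room temperature; read fluorescence.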

[7] = biological target: Androgen receptor (Homo sapiens) (UniProt P10275); experiment: qHTS assay to identify small molecule agonists of the androgen receptor (AR) signaling pathway (AID 743036; active = well fitted activation curve with a large enough effect in the signal ratio in the repeat runs, with a control signal flat, not every such curve was filed as active; inconclusive = weak or mixed curves, or effect the other way; inactive = no such curve, though single readings can be large or run the other way; the % refers to the signal ratio)
Method in brief: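 AR-UAS-bla HEK293 cells, plated 4 h before dosing, were treated with compound for 16 h at 37C. beta-Lactamase reporter read after 2 h with LiveBLAzer B/G FRET substrate at room temperature.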

[8] = biological target: Androgen receptor (Homo sapiens) (UniProt P10275); experiment: qHTS assay to identify small molecule agonists of the androgen receptor (AR) signaling pathway using the MDA cell line (AID 743040; note: nearly all actives have a fitted effect of over 20% in size)
Method in brief: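 Luciferase read-out, ONE-Glo, 30 min RT. Cells: MDA-kb2 AR-luc, MMTV promoter with AR and GR response elements. Compound exposure 16 h, 37C, 0% CO2, after 5 h pre-incubation. qHTS agonist mode.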

[9] = qHTS assay to identify small molecule antagonists of the androgen receptor (AR) signaling pathway using the MDA cell line - cell viability counter screen (AID 743041; note: nearly all actives have a fitted effect of over 45% in size)
Method in brief: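 Cytotoxicity counter screen: MDA-kb2 AR-luc cells, compound + R1881, 16 h, 37C, 0% CO2; CellTiter-Fluor added at 15.5 h, fluorescence read after 30 min.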

[10] = biological target: Androgen receptor (Homo sapiens) (UniProt P10275); experiment: qHTS assay to identify small molecule antagonists of the androgen receptor (AR) signaling pathway using the MDA cell line (AID 743042; note: nearly all actives have a fitted effect of over 55% in size; note: potency is the fitted concentration of half-maximal effect)
Method in brief: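 MDA-kb2 breast carcinoma cells carrying MMTV-luciferase (AR/GR responsive) were co-treated with compounds and the agonist R1881 for 16 h at 37C. Inhibition read as ONE-Glo luminescence; CellTiter-Fluor fluorescence measured in parallel for cytotoxicity.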

[11] = qHTS assay to identify small molecule antagonists of the thyroid receptor (TR) signaling pathway - cell viability counter screen (AID 743064); note: nearly all actives have a fitted effect of over 50% in size; note: potency is the fitted concentration of half-maximal effect
Method in brief: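 GH3.TRE-Luc rat pituitary cells dosed after 4 hr plating, co-stimulated with T3 at 1 nM final, incubated 23.5 h at 37 C. Viability measured in the same wells by CellTiter-Fluor fluorescence after 30 min further at 37 C.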

[12] = qHTS assay to identify small molecule antagonists of the thyroid receptor (TR) signaling pathway (AID 743065); note: nearly all actives have a fitted effect of over 55% in size; note: potency is the fitted concentration of half-maximal effect
Method in brief: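 GH3.TRE-Luc rat pituitary cells (two TREs driving luciferase) were dosed with compound, then stimulated with 1 nM T3 (final) for 23.5 h at 37 C. ONE-Glo luminescence was the read-out, with CellTiter-Fluor fluorescence as the cytotoxicity counter-screen.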

[13] = tested on: thyroid hormone receptor (rat, GH3 cells); experiment: qHTS assay to identify small molecule agonists of the thyroid receptor (TR) signaling pathway (AID 743066; calls by dose curve)
[14] = biological target: Estrogen receptor (Homo sapiens) (UniProt P03372); experiment: qHTS assay to identify small molecule antagonists of the estrogen receptor alpha (ER-alpha) signaling pathway (AID 743069; active = well fitted curve in the direction sought with a large enough effect in the signal ratio in the repeat runs, not every such curve was filed as active; inconclusive = weak or mixed curves, or effect the other way; inactive = no such curve, though single readings can be large or run the other way; the % refers to the signal ratio; note: potency is the fitted concentration of half-maximal effect)
Method in brief: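 Beta-lactamase FRET fluorescence is read after 2 hr at room temperature with LiveBLAzer B/G substrate. Before that, ER-alpha-bla HEK293 cells sit 4 hr after plating, then receive compound plus 17beta-estradiol and incubate 18 hr at 37C.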

[15] = qHTS assay to identify small molecule antagonists of the estrogen receptor alpha (ER-alpha) signaling pathway - cell viability counter screen (AID 743074; calls by dose curve;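 note: HEK293 cells carrying ER-alpha-UAS-bla reporter stimulated with 17beta-estradiol; nearly all actives have a fitted effect of over 45% in size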)
[16] = biological target: Estrogen receptor (Homo sapiens) (UniProt P03372); experiment: qHTS assay to identify small molecule agonists of the estrogen receptor alpha (ER-alpha) signaling pathway (AID 743075; calls by dose curve;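 note: HEK293 GripTite cells with ER-alpha and UAS-driven beta-lactamase reporter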)
[17] = biological target: Estrogen receptor (Homo sapiens) (UniProt P03372); experiment: qHTS assay to identify small molecule agonists of the estrogen receptor alpha (ER-alpha) signaling pathway using the BG1 cell line (AID 743079); note: nearly all actives have a fitted effect of over 20% in size; note: potency is the fitted concentration of half-maximal effect
[18] = qHTS assay to identify small molecule antagonists of the estrogen receptor alpha (ER-alpha) signaling pathway using the BG1 cell line (AID 743080; calls by dose curve;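 note: BG1 cells stimulated with 17beta-estradiol alongside compound; series mostly up to about 70 µM; nearly all actives have a fitted effect of over 25% in size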)
Method in brief: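 After 5 days in phenol-red-free 10% charcoal-stripped FBS medium, BG1-Luc-4E2 cells were seeded, left 24 h at 37 C, co-treated with compounds and 17beta-estradiol for 21.5 h, then assayed for viability and luciferase.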

[19] = qHTS assay to identify small molecule antagonists of the estrogen receptor alpha (ER-alpha) signaling pathway using the BG1 cell line - cell viability counter screen (AID 743081);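 note: compound given together with 17beta-estradiol as the ER stimulus; series mostly up to about 70 µM; nearly all actives have a fitted effect of over 45% in size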
Aromatase (Homo sapiens) = Aromatase (Homo sapiens) (UniProt P11511); experiment: qHTS assay to identify aromatase inhibitors (AID 743083); note: nearly all actives have a fitted effect of over 55% in size; note: potency is the fitted concentration of half-maximal effect
Aromatase (Homo sapiens), sequence (P11511 whole entry, looked up): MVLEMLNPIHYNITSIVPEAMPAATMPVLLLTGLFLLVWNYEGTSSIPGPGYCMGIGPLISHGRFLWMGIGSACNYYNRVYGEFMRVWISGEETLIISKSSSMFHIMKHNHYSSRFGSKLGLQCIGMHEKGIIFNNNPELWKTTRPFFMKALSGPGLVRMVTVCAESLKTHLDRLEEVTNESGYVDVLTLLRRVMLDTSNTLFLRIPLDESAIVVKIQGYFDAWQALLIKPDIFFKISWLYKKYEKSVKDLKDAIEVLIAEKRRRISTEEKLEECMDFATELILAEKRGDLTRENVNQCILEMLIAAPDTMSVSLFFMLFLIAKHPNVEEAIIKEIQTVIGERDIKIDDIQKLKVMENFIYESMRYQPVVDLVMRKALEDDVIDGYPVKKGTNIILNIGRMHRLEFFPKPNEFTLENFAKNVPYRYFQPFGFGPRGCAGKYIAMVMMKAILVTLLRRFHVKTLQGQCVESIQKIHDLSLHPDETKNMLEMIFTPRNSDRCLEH

Estrogen receptor (Homo sapiens), sequence (P03372 whole entry, looked up): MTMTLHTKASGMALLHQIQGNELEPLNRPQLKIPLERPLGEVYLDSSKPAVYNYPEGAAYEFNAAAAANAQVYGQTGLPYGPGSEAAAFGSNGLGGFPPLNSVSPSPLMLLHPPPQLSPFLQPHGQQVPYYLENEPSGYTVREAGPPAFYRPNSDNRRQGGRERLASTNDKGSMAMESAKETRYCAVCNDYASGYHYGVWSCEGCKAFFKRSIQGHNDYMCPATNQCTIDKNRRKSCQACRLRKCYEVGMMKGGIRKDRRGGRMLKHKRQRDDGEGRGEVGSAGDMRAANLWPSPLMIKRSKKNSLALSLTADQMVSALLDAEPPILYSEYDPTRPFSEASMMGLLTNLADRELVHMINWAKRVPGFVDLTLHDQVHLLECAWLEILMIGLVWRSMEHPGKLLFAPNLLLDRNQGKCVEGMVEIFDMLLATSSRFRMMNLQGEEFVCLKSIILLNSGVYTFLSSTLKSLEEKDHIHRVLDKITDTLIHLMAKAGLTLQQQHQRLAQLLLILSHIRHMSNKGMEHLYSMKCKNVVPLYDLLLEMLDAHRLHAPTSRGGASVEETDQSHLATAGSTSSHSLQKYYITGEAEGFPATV
Androgen receptor (Homo sapiens), sequence (P10275 whole entry, looked up): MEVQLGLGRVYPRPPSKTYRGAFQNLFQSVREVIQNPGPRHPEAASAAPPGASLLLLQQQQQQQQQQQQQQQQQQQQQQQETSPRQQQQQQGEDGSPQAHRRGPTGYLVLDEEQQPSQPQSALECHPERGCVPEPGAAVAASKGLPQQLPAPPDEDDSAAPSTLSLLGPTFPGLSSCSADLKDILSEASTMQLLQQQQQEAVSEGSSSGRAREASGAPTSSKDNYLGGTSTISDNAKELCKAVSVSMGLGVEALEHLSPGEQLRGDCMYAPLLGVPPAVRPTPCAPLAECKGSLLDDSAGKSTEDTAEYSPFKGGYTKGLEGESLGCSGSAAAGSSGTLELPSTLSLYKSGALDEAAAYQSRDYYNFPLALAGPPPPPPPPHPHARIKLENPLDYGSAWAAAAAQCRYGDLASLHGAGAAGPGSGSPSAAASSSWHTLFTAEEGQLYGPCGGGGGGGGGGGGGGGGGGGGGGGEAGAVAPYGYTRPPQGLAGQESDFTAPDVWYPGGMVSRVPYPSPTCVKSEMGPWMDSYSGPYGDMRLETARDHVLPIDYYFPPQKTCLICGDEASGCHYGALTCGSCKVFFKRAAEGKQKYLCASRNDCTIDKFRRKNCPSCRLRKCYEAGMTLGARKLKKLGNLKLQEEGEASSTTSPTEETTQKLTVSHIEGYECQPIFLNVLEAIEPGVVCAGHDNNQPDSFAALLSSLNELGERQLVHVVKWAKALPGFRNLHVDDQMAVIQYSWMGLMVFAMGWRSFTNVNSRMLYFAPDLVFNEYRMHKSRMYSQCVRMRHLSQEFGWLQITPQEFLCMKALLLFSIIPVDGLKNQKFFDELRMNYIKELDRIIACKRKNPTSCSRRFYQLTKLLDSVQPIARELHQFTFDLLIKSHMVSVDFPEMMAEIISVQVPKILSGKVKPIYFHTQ

SMILES	Potency [1]	Potency [2]	Potency [3]	Potency [4]	Potency [5]	Potency [6]	Potency [7]	Potency [8]	Potency [9]	Potency [10]	Potency [11]	Potency [12]	Potency [13]	Potency [14]	Potency [15]	Potency [16]	Potency [17]	Potency [18]	Potency [19]	Potency (Aromatase (Homo sapiens))
CC1=C(/C=C/C(C)=C/C=C/C(C)=C/C=C/C=C(C)/C=C/C=C(C)/C=C/C2=C(C)CCCC2(C)C)C(C)(C)CCC1	inactive	inactive	inactive	inactive	inactive	inactive	inactive	inactive	inactive	inactive	inactive	inactive	inactive	inactive	inactive	inactive	inactive	inactive	inactive	inactive
CN(C)CCc1c[nH]c2ccc(Cn3cncn3)cc12	inactive	inactive	inactive	inactive	inactive	inactive	inactive	inactive	inactive	inactive	inactive	inactive	inactive	–	inactive	–	–	–	inactive	inactive
C1CCc2nnnn2CC1	inactive	inactive	inactive	inactive	inactive	–	–	–	inactive	–	inactive	inactive	inactive	inactive	inactive	inactive	inactive	inactive	inactive	–
CN[C@@H]1[C@@H](O[C@H]2O[C@H](CO)[C@@H](N)[C@H](O)[C@H]2O)O[C@H]2C[C@@H](N)[C@@H](O[C@H]3[C@H](O)[C@@H](O)[C@H](N)C[C@@H]3N)O[C@@H]2[C@@H]1O	inactive	inactive	inactive	inactive	inactive	inactive	inactive	inactive	inactive	inactive	inactive	inactive	inactive	inactive	inactive	inactive	inactive	inactive	inactive	inactive
C[C@H](Cc1ccc(O)c(O)c1)[C@@H](C)Cc1ccc(O)c(O)c1	inactive	10.6 µM (active)	23.7 µM (active)	10.6 µM (active)	inactive	–	–	–	inactive	–	9.44 µM (active)	8.41 µM (active)	inactive	inactive	inactive	inactive	inactive	inactive	inactive	inactive
COc1c(O)cc2c(c1O)[C@@H]1O[C@H](CO)[C@@H](O)[C@H](O)[C@H]1OC2=O	inactive	inactive	inactive	inactive	inactive	inactive	–	inactive	inactive	inactive	inactive	–	inactive	inactive	–	inactive	inactive	inactive	inactive	inactive
CC(C)CCC[C@@H](C)[C@H]1CC[C@H]2[C@@H]3CC=C4C[C@@H](O)CC[C@]4(C)[C@H]3CC[C@]12C	inactive	inactive	inactive	inactive	inactive	–	–	–	inactive	–	inactive	inactive	inactive	inactive	inactive	inactive	inactive	inactive	inactive	inactive
CCC1OC(=O)C[C@@H](O)[C@H](C)[C@@H](O[C@@H]2O[C@H](C)C[C@H](N(C)C)[C@H]2O)[C@@H](CC=O)C[C@@H](C)C(=O)/C=C/[C@]2(C)OC2C1C (stereo not given in full)	inactive	11.9 µM (active) and 4.73 µM (active)	21.1 µM (active) and 8.41 µM (active)	16.8 µM (active) and 7.5 µM (active)	inactive	–	inactive	inactive	inactive	26.6 µM (active) and 23.7 µM (active)	–	–	–	16.9 µM [inconclusive] (active)	inactive	inactive	–	–	–	26.6 µM (active)
Cc1cc(=O)c(C(=O)N[C@@H](C(=O)N[C@@H]2C(=O)N3C(C(=O)O)=C(CSc4nnnn4C)CS[C@H]23)c2ccc(O)cc2)c[nH]1	inactive	inactive	inactive	inactive	inactive	inactive	inactive	inactive	inactive	inactive	inactive	–	inactive	inactive	inactive	inactive	23.7 µM (active)	inactive	inactive	inactive
C[N+](C)(C)CCOP(=O)(O)OP(=O)([O-])OC[C@H]1O[C@@H](n2ccc(N)nc2=O)[C@H](O)[C@@H]1O	inactive	inactive	inactive	inactive	inactive	inactive	inactive	–	inactive	inactive	inactive	inactive	inactive	inactive	inactive	inactive	inactive	inactive	inactive	inactive
CC(C)NCC1CCc2cc(CO)c([N+](=O)[O-])cc2N1 (stereo not given)	inactive	inactive	inactive	inactive	inactive	inactive	inactive	inactive	inactive	inactive	inactive	inactive	inactive	inactive	inactive	inactive	inactive	inactive	–	inactive
